Source: PubChem BioAssay (NCI)
The panel holds about 83,000 compounds, 20% with a hit somewhere; the sample as a whole holds those more often.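 How to read the values: 0–100, growth inhibition (40 = 60% inhibited); 0, no net growth; -100 to 0, cell death (-40 = 40% of starting cells died; -100 = all dead).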 Activity calls are given as the source filed them. Rule for the calls: active = growth percent below 10; inactive = the rest.

Experiments:
Assay in all cases: NCI-60 one-dose screen, 48 h (100 = growth as untreated, 0 = no growth, -100 = all killed)
[1] = test system: HCT-15 colon; conditions: 10 µM unless noted
[2] = test system: HT29 colon; conditions: 10 µM unless noted
[3] = test system: SNB-75 CNS; conditions: 10 µM unless noted
[4] = test system: SNB-19 CNS; conditions: 10 µM unless noted
[5] = test system: U251 CNS; conditions: 10 µM unless noted
[6] = test system: PC-3 prostate; conditions: 10 µM unless noted
[7] = test system: SK-MEL-5 melanoma; conditions: 10 µM unless noted
[8] = test system: UACC-62 melanoma; conditions: 10 µM unless noted
[9] = test system: LOX IMVI melanoma; conditions: 10 µM unless noted
[10] = test system: SK-MEL-28 melanoma; conditions: 10 µM unless noted
[11] = test system: SK-MEL-2 melanoma; conditions: 10 µM unless noted
[12] = test system: EKVX NSCLC; conditions: 10 µM unless noted
[13] = test system: SN12C renal; conditions: 10 µM unless noted
[14] = test system: UO-31 renal; conditions: 10 µM unless noted
[15] = test system: TK-10 renal; conditions: 10 µM unless noted
[16] = test system: A498 renal; conditions: 10 µM unless noted
[17] = test system: CCRF-CEM leukemia; conditions: 10 µM unless noted
[18] = test system: MOLT-4 leukemia; conditions: 10 µM unless noted
[19] = test system: CAKI-1 renal; conditions: 10 µM

Measured: growth

COc1ccc(/C=C/C(=O)c2ccc(NC(=O)CSc3nnc(-c4cc(OC)c(OC)c(OC)c4)o3)cc2)cc1
active: [1] -79.6% | [2] -80.9% | [3] -89.7% | [4] -48.7% | [5] -90.1% | [6] -34.7% | [7] -84.2% | [8] -46.3% | [9] -69.4% | [10] -21% | [12] -2.83% | [13] -43.5% | [14] -85.3% | [17] -1.51% | [18] -25.9%
inactive: [11] 37.7% | [15] 78.8% | [16] 90.5%

Cl[C@@H]1CCO[C@H](c2cc3ccccc3c3ccccc23)C1
inactive: [1] 96.9% | [2] 98.8% | [3] 103% | [4] 91.7% | [5] 90.6% | [6] 92.8% | [7] 93% | [8] 85.2% | [9] 97.6% | [10] 104% | [11] 101% | [12] 90.8% | [13] 95.4% | [14] 89.2% | [15] 92.8% | [16] 77.2% | [17] 85.9% | [18] 98%

Cc1c(F)cccc1NC(=O)c1sc2nc3c(cc2c1N)CCCCC3
inactive: [1] 28.5% | [2] 15.6% | [3] 76.2% | [4] 53.9% | [5] 56.3% | [6] 70.7% | [7] 39.2% | [8] 27% | [9] 50.4% | [10] 68.7% | [11] 40.7% | [12] 64.7% | [13] 84.6% | [14] 72.7% | [15] 85.3% | [16] 33.7% | [17] 23.6% | [18] 30.7%

CCCC(C)(C)COC(=O)c1cccc(N)c1
inactive: [1] 113% | [2] 78.5% | [3] 94.5% | [4] 106% | [5] 89.1% | [6] 78.1% | [7] 102% | [8] 96.6% | [9] 101% | [10] 117% | [11] 88% | [12] 101% | [13] 98.4% | [14] 69.2% | [15] 84.5% | [16] 88.6% | [17] 88.5% | [18] 56%

COc1ccc(-c2ccc(NC(=O)Nc3ccc(Cl)c(C(F)(F)F)c3)c(C)n2)cc1
inactive: [1] 37.8% | [2] 46.4% | [3] 73.4% | [4] 57.3% | [5] 33.6% | [6] 14.7% | [7] 55.7% | [8] 65.6% | [9] 64.5% | [10] 71.4% | [11] 62.1% | [12] 49.2% | [13] 57.4% | [14] 39.3% | [15] 65.9% | [16] 57.7% | [17] 29.9% | [18] 24.6%

CC(CN(C)C)CN1c2ccccc2CCc2ccccc21 (configuration not stated)
inactive: [1] 89.9% | [2] 56.7% | [3] 66.9% | [4] 96.8% | [5] 85.6% | [6] 66.7% | [7] 77.9% | [8] 77.1% | [9] 74.5% | [10] 84.9% | [11] 88.8% | [12] 80.6% | [13] 73.7% | [14] 38.9% | [15] 87.2% | [19] 70.6% | [16] 104% | [17] 87.1% | [18] 81.2%

CCN(CC)CCNCC(O)Cc1ccc(OC)cc1 (configuration not stated)
inactive: [1] 112% | [2] 77.4% | [3] 110% | [4] 98.9% | [5] 94.5% | [6] 76.2% | [7] 99.9% | [8] 93.9% | [9] 103% | [10] 116% | [11] 96.4% | [12] 105% | [13] 98.8% | [14] 82.6% | [15] 88% | [16] 109% | [17] 83.9% | [18] 73.4%

Cc1ccc(-c2nc3c(N=Nc4ccc(S(N)(=O)=O)cc4)c(N)nn3c(N)c2C#N)cc1
inactive: [1] 82.5% | [2] 35.8% | [3] 49% | [4] 58% | [5] 31.8% | [6] 32.4% | [8] 52.9% | [9] 22.5% | [10] 52.8% | [11] 27% | [12] 69.8% | [13] 33.2% | [14] 69% | [15] 65.8% | [19] 41% | [17] 11.9%
active: [7] -52.2% | [18] 3.58%

CC(=O)c1cc2c(N)c(C(=O)Nc3cccc(Cl)c3)sc2nc1C
inactive: [1] 72.4% | [2] 82.3% | [3] 82.6% | [4] 91.3% | [5] 91.4% | [6] 74.4% | [7] 43.2% | [8] 56.2% | [9] 89.5% | [10] 92.9% | [11] 39% | [12] 76.5% | [13] 92.6% | [14] 78.7% | [15] 90.4% | [16] 37.4% | [17] 92.8% | [18] 73.4%

Cc1cc(-c2ccccc2)nc2ccccc12
inactive: [1] 97.5% | [2] 113% | [3] 86.9% | [4] 101% | [5] 97.4% | [6] 99.8% | [7] 95% | [8] 95.7% | [9] 98.5% | [10] 114% | [11] 109% | [12] 81.1% | [13] 104% | [14] 77% | [15] 135% | [16] 106% | [17] 84.9% | [18] 91.5%

COc1ccc(/C=C/C(=O)c2ccc(-n3cc(CN4CCN(c5cc6c(cc5F)c(=O)c(C(=O)O)cn6C5CC5)CC4)nn3)cc2)cc1OC
active: [2] 4.76% | [6] 9.95% | [9] -1.51%
inactive: [1] 33.8% | [3] 65.5% | [4] 44.7% | [5] 10.6% | [7] 50.9% | [8] 54.1% | [10] 34.6% | [11] 97.4% | [12] 80% | [13] 14.9% | [14] 43.5% | [15] 80% | [19] 60% | [16] 54.4% | [18] 10.5%

CC(C)(C)NCC(O)COc1c(Br)c(Br)c(Br)c2c1OC(C)(C)C2 (configuration not stated)
active: [1] -66.9% | [2] -72.7% | [3] 5.77% | [4] -47.2% | [5] -92.4% | [6] -90.2% | [7] -97% | [8] -79.8% | [9] -90.9% | [10] -83.7% | [11] -71.9% | [14] -81.8% | [15] -77.8% | [16] -6.49% | [17] -62.5% | [18] -56.1%
inactive: [12] 50.1% | [13] 33.2%

Cc1ccc(N(CC2=NCCN2)c2cccc(O)c2)cc1
inactive: [1] 102% | [2] 107% | [3] 84.9% | [4] 103% | [5] 88.8% | [6] 92.1% | [7] 99.2% | [8] 105% | [9] 95% | [10] 108% | [11] 107% | [12] 90.2% | [13] 94.6% | [14] 79.7% | [15] 102% | [19] 90% | [16] 93.8% | [18] 97.7%

O=C1C(Cl)=C(Nc2cccc3cc4ccccc4nc23)C(=O)c2ccccc21
active: [2] 4.99%
inactive: [1] 41.4% | [3] 71.9% | [4] 44.6% | [5] 41.8% | [6] 42% | [7] 69.5% | [8] 70.1% | [9] 33.9% | [10] 102% | [11] 44.2% | [12] 71.9% | [13] 45.1% | [14] 25.7% | [15] 54.5% | [16] 46.5% | [17] 64.8% | [18] 25.9%

COc1cc(NS(C)(=O)=O)ccc1Cc1c2ccccc2nc2ccccc12
inactive: [1] 18.3% | [3] 21.4% | [4] 25.9% | [5] 18.7% | [6] 55.2% | [8] 26.1% | [10] 50.7% | [11] 104% | [12] 45.3% | [15] 23.9%
active: [2] 8.23% | [7] 8.33% | [9] -26.2% | [13] -6.92% | [14] -5.05% | [19] -4.78% | [17] 3.42% | [18] 4.35%

CC(C)(CCN=C(N)Nc1ccccn1)c1ccc(C(F)(F)F)cc1
active: [1] 9.42% | [2] -14.8% | [5] -17% | [7] -91.4% | [8] -2.3% | [9] 5.15% | [10] -30.9% | [17] 7.26% | [18] -15.6%
inactive: [3] 48.3% | [4] 37.2% | [6] 19.7% | [11] 38.5% | [12] 21.6% | [13] 23.9% | [14] 14.4% | [15] 37% | [16] 57.2%

O=c1c(-c2ccc3c(c2)OCO3)coc2c(CO)c(O)ccc12
inactive: [1] 12.6% | [2] 86.1% | [4] 13.5% | [10] 40.3% | [18] 90.3%
active: [3] -5.16% | [5] -92.6% | [6] -52.4% | [7] 5.73% | [8] -53.1% | [9] -43.6% | [11] -66.3% | [12] 3.55% | [13] -3.58% | [14] -81.9% | [15] -15.2% | [16] -26.7% | [17] 1.63%
